Bioassay records (PubChem)
In the library only some 9% were active in any assay of this set; here they are far more common.
HPGD block = qHTS Assay for Inhibitors of HPGD (15-Hydroxyprostaglandin Dehydrogenase); AID 894, 2007; 4.3% of 150,000 active; purified HPGD, NADH fluorescence kinetic, PGE2 substrate; Potency, µM, inactives show at the top dose activity change, negative = inhibition, hits mostly inhibitors
Target sequence (P15428 whole entry, looked up): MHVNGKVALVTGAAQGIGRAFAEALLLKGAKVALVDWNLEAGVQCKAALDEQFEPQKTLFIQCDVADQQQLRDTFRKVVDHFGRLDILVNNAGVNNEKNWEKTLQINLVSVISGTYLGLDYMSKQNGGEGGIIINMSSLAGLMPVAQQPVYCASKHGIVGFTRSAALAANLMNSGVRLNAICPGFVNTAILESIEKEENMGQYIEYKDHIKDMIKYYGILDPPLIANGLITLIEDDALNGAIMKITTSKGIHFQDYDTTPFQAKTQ
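20 nM HPGD preincubated 15 min at room temperature with compound in 50 mM Tris-HCl pH 8, 0.01% Tween 20. Started with 1 mM NAD+ and 30 uM prostaglandin E2; NADH fluorescence (360/450 nm) read 5 times over 30-s intervals, last minus first.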
ALDH1A1 block = qHTS Assay for Inhibitors of Aldehyde Dehydrogenase 1 (ALDH1A1) | Aldehyde dehydrogenase 1A1 (Homo sapiens), P00352 | Purified ALDH1A1, NADH fluorescence, propionaldehyde substrate | Potency, µM (doses to about 75.3 µM), for the others: at the highest dose activity, negative = inhibition, actives largely listed as inhibitors | 7.3% of 220,000 active | AID 1030, 2008;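 also: plate controls were no enzyme wells and a reference inhibitor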
LMNA splice mod = qHTS Assay for Modulators of Lamin A Splicing; HeLa LMNA splicing GFP/RFP minigene ratio, 48 h; Potency, µM (highest dose often 46.1 µM), for inactives: top-dose ratio change, negative = inhibition, usual class: inhibitors; 0.01% of 200,000 active; AID 1487, 2009; active = well fitted inhibition curve with a large enough effect in the signal ratio, with a control signal flat, not every such curve was filed as active; inconclusive = small, poorly fitted or top-dose-only effect, or effect the other way, or a change in a side signal; the % refers to the signal ratio
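S3 HeLa stable clones carrying a lamin A-EGFP splicing minigene plus DsRed2 were seeded at 600 cells/well in Opti-MEM with 2% FBS, pin-dosed and incubated 48 h at 37°C. Acumen cytometry (488 nm) gave the GFP/RFP total-intensity ratio.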
Luc counter = Counterscreen for Luciferase (Kinase-Glo TM) Inhibition. Kinase-Glo luciferase, ATP luminescence, 8 min. Potency, µM (titrated, usually from 38.3 µM), inactives show at the highest dose activity change, negative = inhibition, usual class: inhibitors. 0.28% of 200,000 active. Luciferin 4-monooxygenase (Photuris pensylvanica), Q27757; active = well fitted curve in the direction sought with a large enough effect; inconclusive = small, poorly fitted or top-dose-only effect, or another doubt; inactive = no such curve, though single readings can be large; an effect the other way counts as inactive or inconclusive; also: nearly all actives have a fitted effect of over 60% in size
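Luminescence was the read-out, taken after 8-minute incubation at ambient temperature. Luciferase turned over luciferin with 10 uM ATP in imidazole pH 7.2 buffer containing KCl, MgCl2, Tween 20 and BSA.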
IMPase Li inh = qHTS Assay for Identifying the Cell-Membrane Permeable IMPase Inhibitors: Potentiation with Lithium; AID 1457, 2008; Potency, µM (doses to about 59.4 µM), inactives show top-dose activity, negative = IMPase inhibition, usual class: inhibitors; CHO-M1 cells, IP1 TR-FRET (IP-One), carbachol + lithium; 0.35% of 210,000 active; active = well fitted curve in the direction sought with a large enough effect; inconclusive = small, poorly fitted or top-dose-only effect, or another doubt; inactive = no such curve, though single readings can be large; an effect the other way counts as inactive or inconclusive;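 also: IP1 builds up when IMPase is blocked and the TR-FRET signal falls; plate controls were basal vehicle for no effect and high inhibitor control for full effect; nearly all actives have a fitted effect of over 50% in size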
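CHO-M1, 2000 cells/well, 16–30 h culture; cpd + low Li+, 30 min 37C; lysis with d2-IP1/Eu-anti-IP1 Ab, 10 min RT; TR-FRET 665/620 ratio and 620 channel; AC50 via Hill.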
Starred values were filed as active, the others as inactive; [ ] = another dose, or the depositor's remark. Unless noted, calls follow the shape of the dose curve; as a rule, active = well fitted inhibition curve with a large enough effect (not every such curve was filed as active); inconclusive = small, poorly fitted or top-dose-only effect, or another doubt; inactive = no such curve, though single readings can be large or run the other way. Unless noted, % is scaled to controls: 0 for no effect and ±100 for the full control effect; potency is read from the fitted curve at half-maximal effect.

Screening CCCC[C@H]1C[C@@H]1[C@@H]1N(P(=O)(c2ccccc2)c2ccccc2)C[C@@](O)(c2ccccc2)CC12CC2 returned HPGD block -20.8%, ALDH1A1 block -4.9%, Luc counter -3.6% and IMPase Li inh 15.0%.
`CC(C)CC(=O)N1CCC(O)(CS(=O)(=O)c2ccc(Cl)c(Cl)c2)CC1` gave ALDH1A1 block -7.0%, LMNA splice mod 8.6%[46 µM], Luc counter -2.4% and IMPase Li inh 4.3%.
`CC(=O)OCCCNc1cc(Sc2ccc(Cl)cc2)c2nonc2c1[N+](=O)[O-]` gave HPGD block 12.6µM*, ALDH1A1 block inconclusive, LMNA splice mod -0.4%, Luc counter -2.4% and IMPase Li inh 28.2%.
Screening Cc1cccc(S(=O)(=O)N2CCC(CO)(Cc3ccccc3)CC2)c1 returned ALDH1A1 block 20µM*, LMNA splice mod -4.0%[46 µM], Luc counter 3.4% and IMPase Li inh 6.8%.
`CCCCS(=O)(=O)/C=C\C1C2C=CC(C2)C1S(=O)(=O)CCCC` (stereo not given) gave HPGD block 0.9%, ALDH1A1 block inconclusive, LMNA splice mod inconclusive, Luc counter -3.1% and IMPase Li inh 1.2%[38.3 µM].
`C[C@H]1Cc2c(-c3ccccc3)nc3c(c2CO1)CN(C(=O)c1ccco1)CC3` gave HPGD block -2.3%, ALDH1A1 block 6.9%[13.5 µM], LMNA splice mod 11.8%[9.22 µM], Luc counter -2.3%[7.66 µM] and IMPase Li inh 2.6%.
For Cc1c(C(=O)c2ccccc2)c2ccccn2c1CCc1ccccn1 the results were ALDH1A1 block 11.2µM*, LMNA splice mod inconclusive, Luc counter -1.2% and IMPase Li inh 21.2%.
For C/[N+]([O-])=C\c1coc2ccccc2c1=O the results were HPGD block -9.2%, ALDH1A1 block 1.6%, LMNA splice mod 1.6%, Luc counter 16.6% and IMPase Li inh 14.7%[38.3 µM].
For CC1CCC(NC(=O)Nc2cccs2)CC1 (stereo not given) the results were HPGD block inconclusive, ALDH1A1 block inconclusive, LMNA splice mod 11.4%, Luc counter 0.1% and IMPase Li inh 26.0%[38.3 µM].
Screening Nc1nc(Sc2ccc([N+](=O)[O-])c3nonc23)c2[nH]cnc2n1 returned HPGD block 1.26µM*, ALDH1A1 block 2µM*, Luc counter -14.7%[7.66 µM] and IMPase Li inh 15.7%.
Screening O=C(CN(Cc1cccs1)C(=O)CNS(=O)(=O)c1ccccc1)NCc1ccco1 returned HPGD block -4.7%, ALDH1A1 block 20µM*, LMNA splice mod -12.4%, Luc counter 5.1% and IMPase Li inh 2.8%[38.3 µM].
`COc1cc(/C=C2\SC(c3ccccc3)=NC2=O)cc(Cl)c1O` gave ALDH1A1 block 5.01µM*, Luc counter inconclusive and IMPase Li inh 49.7%.
Screening Cc1nc(Nc2ccc(C(=O)O)cc2)sc1-c1ccccc1 returned ALDH1A1 block 11.8%, Luc counter 1.4% and IMPase Li inh -11.8%.
For Cc1ccc(C(=O)N/N=C/c2cn(Cc3ccccc3)c3ccccc23)cn1 the results were ALDH1A1 block 12.6µM*.
Screening COc1ccc(CCN2C(=O)CC(Sc3ncccc3C(=O)O)C2=O)cc1OC (stereo not given) returned HPGD block -11.9%, ALDH1A1 block 3.55µM*, LMNA splice mod -18.1%, Luc counter -3.1% and IMPase Li inh 25.8%[38.3 µM].
For Cc1ccccc1S(=O)(=O)NCc1cccnc1 the results were HPGD block 0.9%, ALDH1A1 block -5.6%, LMNA splice mod 1.4%, Luc counter -0.3% and IMPase Li inh 1.7%.
For Cc1ccc(S(=O)(=O)NCCOc2nc(N(C)C)nc(N(C)C)n2)cc1 the results were ALDH1A1 block -10.2%.
For CCn1cc[n+](C)c1P(c1ccccc1)c1ccccc1 the results were HPGD block 25.1µM*, ALDH1A1 block 8.0%, LMNA splice mod inconclusive, Luc counter -2.1% and IMPase Li inh 5.0%.
`CC1(C)CC(=O)c2sc(NC(=O)c3cccs3)nc2C1` gave HPGD block -8.0%, ALDH1A1 block 15.8µM*, LMNA splice mod -8.9%, Luc counter inconclusive and IMPase Li inh 0.9%.
For O=C(OC1CCOC1=O)c1ccc(N2CCCC2)c([N+](=O)[O-])c1 (stereo not given) the results were ALDH1A1 block 14.1µM*, LMNA splice mod 12.1%[46 µM], Luc counter 4.6% and IMPase Li inh -2.3%.
`O=C(CSc1ccccn1)N/N=C/C=C/c1ccccc1` gave HPGD block 20µM*, ALDH1A1 block 6.2%, LMNA splice mod inconclusive, Luc counter -0.8% and IMPase Li inh -1.1%.
`CCc1ccc(NC2CC(=O)N(CCc3ccc(OC)c(OC)c3)C2=O)cc1` (stereo not given) gave ALDH1A1 block 3.16µM*, LMNA splice mod inconclusive, Luc counter -0.8% and IMPase Li inh 16.5%.
For Cc1ccc(S(=O)(=O)NCC(=O)N(CC(=O)NCc2ccco2)Cc2ccco2)cc1 the results were ALDH1A1 block 8.91µM*, LMNA splice mod -17.6%[46 µM], Luc counter -6.0% and IMPase Li inh -1.2%.
COc1ccc2c(c1)CCc1c(C(=O)N3CCCc4ccccc43)noc1-2 was read as HPGD block -22.5%, ALDH1A1 block 4.47µM*, LMNA splice mod inconclusive, Luc counter 2.3% and IMPase Li inh 5.2%.
For CCOC(=O)CCN1C(=O)[C@H]2[C@H]3[C@H](O)[C@H](O)C/C(=N/NC(=O)OCc4ccccc4)[C@@H]3CC[C@@H]2C1=O the results were ALDH1A1 block -2.3%[13.5 µM].
Screening CN(C)c1ccc(-c2cncnc2NCc2cccnc2)cc1 returned ALDH1A1 block 10.4%, LMNA splice mod 9.4% and IMPase Li inh 11.9%.
For Cn1nccc1NC(=O)CSCC(=O)O the results were ALDH1A1 block 9.7%.
`CC(C)c1ccc(CNc2c([N+](=O)[O-])c(=O)oc3ccccc23)cc1` gave ALDH1A1 block 0.3%, Luc counter 4.3% and IMPase Li inh -3.1%.
For COc1ccc(-n2nnnc2SCC(=O)Nc2cccc(NC(C)=O)c2)cc1OC the results were HPGD block inconclusive, ALDH1A1 block 2.0%, LMNA splice mod 6.0%, Luc counter 1.6% and IMPase Li inh -9.2%[38.3 µM].
`CC1CCN(C(=O)CSc2ccc(-c3ccc(F)cc3)nn2)CC1` gave HPGD block 10µM*, ALDH1A1 block -1.7%, LMNA splice mod inconclusive, Luc counter -5.3% and IMPase Li inh -3.1%[38.3 µM].
For C/C(CCN1CCCCc2nc(C)c(C)cc21)=N\OC[C@@H](O)COCc1ccco1 the results were ALDH1A1 block -3.2%[13.5 µM].
